From PubChem BioAssay (NCATS)
Records with an inconclusive call do not appear. A call without a number means that no potency is given here. Calls of active or inactive are those of the source. The call rests on the fitted dose curve; in most records, active means well fitted curve in the direction sought with a large enough effect; inconclusive means small, poorly fitted or top-dose-only effect, or another doubt; inactive means no such curve, though single readings can be large; an effect the other way counts as inactive or inconclusive.

Key:
[1] = Quantitative High-Throughput drug screen in 47 multiple myeloma cell lines against the NCATS MIPE library collection: MMM1_PLB cell viability assay (AID 1918976); conditions: MMM1 myeloma cells viability, CellTiter-Glo, 48 h; series mostly up to 45.8 µM; further: nearly all actives have a fitted effect of over 35% in size; further: potency means the concentration at half of the fitted maximal effect
In short: (§1)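 Myeloma cells (500/well) treated with MIPE 4.0 compounds for 48 h at 37 °C, 5% CO2. Viability read as ATP via CellTiter-Glo luminescence after 5 min at RT; DMSO-only wells = 100%, media-only = 0% viability.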

[2] = Quantitative High-Throughput drug screen in 47 multiple myeloma cell lines against the NCATS MIPE library collection: OCIMY1_PLB cell viability assay (AID 1918979); conditions: OCI-MY1 myeloma viability, CellTiter-Glo ATP, 48 h; series mostly up to 45.8 µM; further: nearly all actives have a fitted effect of over 35% in size
In short: as §1

[3] = Quantitative High-Throughput drug screen in 47 multiple myeloma cell lines against the NCATS MIPE library collection: MM1S_ATCC cell viability assay (AID 1918980); conditions: MM1S myeloma viability, CellTiter-Glo ATP luminescence, 48 h; series mostly up to 45.8 µM; further: nearly all actives have a fitted effect of over 45% in size; further: potency means the concentration at half of the fitted maximal effect
In short: as §1

[4] = Quantitative High-Throughput drug screen in 47 multiple myeloma cell lines against the NCATS MIPE library collection: MM1R_ATCC cell viability assay (AID 1918981); conditions: MM1R multiple myeloma cells, CellTiter-Glo viability, 48 h; series mostly up to 45.8 µM; further: nearly all actives have a fitted effect of over 35% in size; further: potency means the concentration at half of the fitted maximal effect
In short: as §1

[5] = Quantitative High-Throughput drug screen in 47 multiple myeloma cell lines against the NCATS MIPE library collection: NCIH929_DSMZ cell viability assay (AID 1918978); conditions: NCI-H929 myeloma viability, CellTiter-Glo ATP, 48 h; series mostly up to 45.8 µM; further: nearly all actives have a fitted effect of over 35% in size; further: potency means the concentration at half of the fitted maximal effect
In short: as §1

[6] = Quantitative High-Throughput drug screen in 47 multiple myeloma cell lines against the NCATS MIPE library collection: KMS28PE_JCRB cell viability assay (AID 1918983); conditions: KMS28PE multiple myeloma viability, CellTiter-Glo ATP, 48 h; series mostly up to 45.8 µM; further: nearly all actives have a fitted effect of over 35% in size; further: potency means the concentration at half of the fitted maximal effect
In short: as §1

[7] = Quantitative High-Throughput drug screen in 47 multiple myeloma cell lines against the NCATS MIPE library collection: LP1_DSMZ cell viability assay (AID 1918982); conditions: LP1 myeloma viability, CellTiter-Glo ATP luminescence, 48 h; series mostly up to 45.8 µM; further: nearly all actives have a fitted effect of over 35% in size; further: potency means the concentration at half of the fitted maximal effect
In short: as §1

[8] = Quantitative High-Throughput drug screen in 47 multiple myeloma cell lines against the NCATS MIPE library collection: MOLP8_DSMZ cell viability assay (AID 1918977); conditions: MOLP8 myeloma viability, CellTiter-Glo ATP luminescence, 48 h; series mostly up to 45.8 µM; further: nearly all actives have a fitted effect of over 45% in size; further: potency means the concentration at half of the fitted maximal effect
In short: as §1

SMILES | Potency [1] | Potency [2] | Potency [3] | Potency [4] | Potency [5] | Potency [6] | Potency [7] | Potency [8]
NC(=O)c1nnn(Cc2cc(Cl)c(C(=O)c3ccc(Cl)cc3)c(Cl)c2)c1N | 20.9 µM (active) | inactive | 18.7 µM (active) | 18.7 µM (active) | – | – | – | –
Nc1ncnc2c1c(-c1cccc(OCc3ccccc3)c1)cn2C1CC(CN2CCC2)C1 (stereo not given) | 2.96 µM (active) | – | 2.96 µM (active) | 4.69 µM (active) | 0.418 µM (active) | 3.32 µM (active) | – | –
CC(C)C[C@@H](N)[C@H](O)C(=O)N[C@H](C(=O)N[C@H](C(=O)N[C@@H](CC(=O)O)C(=O)O)C(C)C)C(C)C | 1.66 µM (active) | inactive | – | – | – | inactive | inactive | –
Cc1ccc(NC(=O)c2ccc(CN3CCN(C)CC3)cc2)cc1Nc1nc(-c2cccnc2)cs1 | 18.7 µM (active) | – | – | 20.9 µM (active) | 23.5 µM (active) | 16.6 µM (active) | – | –
Cn1cc(-c2ccc3nnc(Sc4ccc5ncccc5c4)n3n2)cn1 | 16.6 µM (active) | inactive | 4.18 µM (active) | 23.5 µM (active) | – | – | 0.001 µM (active) | –
CC1C(=O)OC2C(O)C34C5CC(C(C)(C)C)C36C(OC(=O)C6O)OC4(C(=O)O5)C12O (stereo not given) | 0.0187 µM (active) | – | 20.9 µM (active) | inactive | inactive | inactive | inactive | –
CNc1nc(Nc2ccc(C(=O)N3CCOCC3)cc2OC)ncc1Cl | 13.2 µM (active) | inactive | – | 5.9 µM (active) | – | inactive | – | –
CCN1CCC(n2cc(CNc3cc(Cl)c4ncc(C#N)c(Nc5ccc(F)c(Cl)c5)c4c3)nn2)CC1 | 14.8 µM (active) | – | 16.6 µM (active) | 8.33 µM (active) | 20.9 µM (active) | 7.43 µM (active) | – | –
CN[C@@H]1[C@@H](O)[C@@H](O[C@@H]2[C@@H](O)[C@H](O[C@H]3O[C@H](CN)[C@@H](O)[C@H](O)[C@@H]3O)[C@@H](N)C[C@@H]2NC(=O)[C@@H](O)CN)OC[C@]1(C)O | 5.26 µM (active) | – | – | inactive | inactive | inactive | inactive | –
Nc1nc(Cl)nc2c1ncn2[C@@H]1O[C@H](CO)[C@@H](O)[C@H]1F | 2.09 µM (active) | – | – | – | 0.0332 µM (active) | 0.0418 µM (active) | – | –
CC(C)(OCc1nn(Cc2ccccc2)c2ccccc12)C(=O)O | inactive | inactive | 13.2 µM (active) | – | – | – | – | –
Oc1ccc(C=Cc2cc(O)cc(O)c2)cc1 | 16.6 µM (active) | – | 18.7 µM (active) | 16.6 µM (active) | inactive | inactive | – | –
COc1ccc(CCN(C)CCCOc2ccc(S(=O)(=O)c3[nH]c4ccccc4c3C(C)C)cc2)cc1OC | 9.35 µM (active) | – | 20.9 µM (active) | – | – | 16.6 µM (active) | – | –
CCCCC[C@H](O)C=C[C@H]1[C@H](O)CC(=O)[C@H]1CC=CCCCC(=O)O | – | inactive | 20.9 µM (active) | inactive | 16.6 µM (active) | inactive | inactive | 16.6 µM (active)
CC(C)(CO)[C@@H](O)C(=O)NCCC(=O)O | – | inactive | inactive | inactive | inactive | – | inactive | inactive
CN1CCC[C@H]1CCO[C@](C)(c1ccccc1)c1ccc(Cl)cc1 | – | inactive | 23.5 µM (active) | – | 11.8 µM (active) | 23.5 µM (active) | inactive | inactive
CC[C@H]1OC(=O)[C@H](C)[C@@H](O[C@H]2C[C@@](C)(OC)[C@@H](O)[C@H](C)O2)[C@H](C)[C@@H](O[C@@H]2O[C@H](C)C[C@H](N(C)C)[C@H]2O)[C@](C)(O)C[C@H](C)C(=NOCOCCOC)[C@H](C)[C@@H](O)[C@]1(C)O | – | inactive | 20.9 µM (active) | inactive | inactive | – | – | –

SMILES | Potency [1] | Potency [2] | Potency [3] | Potency [4] | Potency [5] | Potency [6] | Potency [7] | Potency [8]
O=C(O)C1=CO[C@@H](O[C@@H]2O[C@H](CO)[C@H](O)[C@H](O)[C@H]2O)[C@@H]2C(CO)=CC[C@H]12 | – | inactive | 16.6 µM (active) | inactive | – | inactive | inactive | inactive
CCCCn1c(=O)n(Cc2ccccc2F)c(=O)c2[nH]c(Cc3ccc(NC(C)=O)cc3)nc21 | – | – | 20.9 µM (active) | inactive | inactive | 18.7 µM (active) | inactive | inactive
C[C@@H](N)c1ccc(C(=O)Nc2ccnc3[nH]ccc23)cc1 | – | – | 18.7 µM (active) | – | – | – | – | 16.6 µM (active)
COc1cc(C=CC(=O)O)ccc1O | – | – | – | inactive | inactive | inactive | inactive | inactive
CCN(CCO)CCCOc1ccc2c(Nc3cc(CC(=O)Nc4cccc(F)c4)[nH]n3)ncnc2c1 | – | inactive | inactive | – | inactive | inactive | inactive | inactive
Cc1cc2nc3c(=O)[nH]c(=O)nc-3n(CC(O)C(O)C(O)CO)c2cc1C (stereo not given) | – | inactive | inactive | – | inactive | 0.0833 µM (active) | inactive | inactive
CC(=O)OCC(=O)[C@@]12OC(C)(C)O[C@H]1C[C@H]1[C@@H]3C[C@H](F)C4=CC(=O)C=C[C@]4(C)[C@@]3(F)[C@@H](O)C[C@@]12C | – | inactive | 0.0372 µM (active) | inactive | inactive | inactive | 0.0264 µM (active) | –
COc1ccc(C=CC(=O)Nc2ccccc2C(=O)O)cc1OC | – | – | 11.8 µM (active) | – | inactive | inactive | – | inactive
O=C1CCCC(=O)C1C(=O)c1ccc(C(F)(F)F)cc1[N+](=O)[O-] | – | inactive | 18.7 µM (active) | inactive | inactive | inactive | inactive | –
c1ccc(CNc2nc(N3CCOc4ccccc43)nc3c2CCCC3)cc1 | – | – | – | inactive | inactive | inactive | – | inactive
C[C@H](c1ccc(F)cc1CCCC(=O)O)N(c1cc(F)ccc1F)S(=O)(=O)c1ccc(Cl)cc1 | – | inactive | 10.5 µM (active) | – | 6.62 µM (active) | – | – | –
CO[C@H]1C=CO[C@@]2(C)Oc3c(C)c(O)c4c(O)c(c(C=NN5CCN(C)CC5)c(O)c4c3C2=O)NC(=O)C(C)=CC=C[C@H](C)[C@H](O)[C@@H](C)[C@@H](O)[C@@H](C)[C@H](OC(C)=O)[C@H]1C | – | inactive | inactive | 0.533 µM (active) | inactive | – | – | –
CN(C)CCOc1cc(-c2cn[nH]c2)ccc1NC(=O)C1COc2ccccc2O1 (stereo not given) | – | inactive | – | 13.2 µM (active) | 18.7 µM (active) | 13.2 µM (active) | – | inactive
Cn1cnc(-c2cc3nccc(Oc4ccc(NC(=S)NC(=O)Cc5ccccc5)cc4F)c3s2)c1 | – | inactive | – | – | – | – | 16.6 µM (active) | inactive
Cc1ccc(S(=O)(=O)OCC(=O)Nc2ccc(C(=O)O)c(O)c2)cc1 | – | – | – | – | 7.43 µM (active) | – | inactive | inactive
Cc1c(-c2cccc3c(CCCOc4cccc5ccccc45)c(C(=O)O)n(Cc4cccnc4)c23)c(COc2ccc(N3CCN([S+](=O)([O-])N(C)C)CC3)cc2)nn1C | – | inactive | 23.5 µM (active) | – | 3.72 µM (active) | – | 18.7 µM (active) | –
COc1cc([C@@H]2c3cc4c(cc3[C@@H](O[C@@H]3O[C@@H]5CO[C@@H](C)O[C@@H]5[C@H](O)[C@@H]3O)[C@H]3COC(=O)[C@H]23)OCO4)cc(OC)c1O | – | – | 0.264 µM (active) | 0.372 µM (active) | – | – | – | inactive
